Most compounds without a hit are left out; they make up all but 2.6% or so of the library.
LMP1 NFkB inh – EBV LMP1-driven NF-kappaB luciferase reporter inhibitors, primary screen, cell-based, luminescence, single point. LMP1-induced NF-kappaB luciferase reporter cells. inhibition, % at 12.5 µM. 350,000 tested, 0.69% active; in the data active = inhibition above about 41%; inconclusive = no clear call, values can overlap the other calls;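 also: 0% = neutral control wells and 100% = reference inhibitor control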
TROY signal inh – inhibitors of TROY-driven NF-kB signaling, primary screen, Q293 LMP1-TROYcd cells, NF-kB luciferase, uHTS. 360,000 tested, 0.98% active. inhibition, % at 10 µM. Q293 LMP1-TROYcd NF-kB luciferase reporter, 4 h;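 active = compounds whose plate-normalised and pattern-corrected inhibition of the luciferase reporter signal at the single screening dose is 50% or more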
TWEAK Fn14 block – inhibitors of TWEAK-Fn14 signaling, primary screen, luciferase reporter cells, uHTS; TWEAK-stimulated Fn14 reporter cells, luciferase luminescence, 8 h; inhibition, % at 10 µM; AID 1159606, 2016; 360,000 tested, 2% active; in the data active = inhibition above about 50%
LGR2 antag – inhibitors of bursicon-induced LGR2 CRE-luciferase signal, primary screen, cell-based, HEK293, CRE-luciferase reporter, bursicon stimulation; Drosophila bursicon receptor LGR2 (rickets); bursicon-stimulated, 4 h; inhibition, % at 9.99 µM; 380,000 tested, 0.35% active; AID 720647, 2013;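 active = drop in luminescence signal, shown as inhibition above about 50% in the replicate tests, limit read from the data, passing the limit was not always enough; inconclusive = probably only some replicates passing the limit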;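 also: agonist challenge used bursicon conditioned medium at about half maximal strength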
EWS-Fli inh – EWS/Fli-driven NR0B1 reporter inhibitors, primary screen, A673 cells, NR0B1 luciferase, luminescence, MLPCN library. viability-normalised. inhibition, % at 12.6 µM. 350,000 tested, 0.67% active;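 active = mean inhibition of at least 50% after viability correction, with every replicate also passing that limit; inconclusive = mean reaches 50% but only one of two replicates passes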;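 also: firefly luciferase signal divided by Alamar Blue viability fluorescence both relative to DMSO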
Starred values were filed as active, the others as inactive; ? = inconclusive; . = no result shown.

SMILES | LMP1 NFkB inh | TROY signal inh | TWEAK Fn14 block | LGR2 antag | EWS-Fli inh
O=C(Cn1ncc(Cl)c(Cl)c1=O)Nc1ccc2c(c1)OCO2 | -67.8 | 1.9 | 74.7* | -9.1 | 48.9
CSc1oc(-c2ccc(F)cc2)nc1S(=O)(=O)c1ccc(F)cc1 | 88.8* | 8.8 | 13.5 | 15.6 | 9.6
CCn1c(Sc2ccc([N+](=O)[O-])cn2)nnc1-c1ccco1 | 13.9 | 4.0 | 54.6* | 43.6 | 13.0
CC(=O)N(C)C[C@@H]1Oc2cc(-c3ccccc3C)ccc2S(=O)(=O)N([C@H](C)CO)C[C@H]1C | . | . | . | -0.8 | -7.2
Cc1nnc(N(CCC#N)CCC#N)s1 | 4.4 | . | 84.8* | . | .
Cc1cc(N)nc(=O)n1C1CC(O)C(CO)O1 (stereo not drawn) | 86.7* | -2.5 | 7.6 | -8.2 | -9.3
COc1ccc(-n2c(N)c(C(=O)NCc3ccco3)c3nc4ccccc4nc32)cc1 | 3.8 | 29.8 | 65.6* | . | .
Cc1ccc2nc(-c3ccc(NC(=O)Cc4cccs4)cc3)[nH]c2c1 | -37.6 | -59.9 | -30.2 | -55.4 | -74.5
CC(C)(C)OC(=O)NCc1ccc(CNC(=O)c2ncn(Cc3ccccc3)c2C(=O)NCc2ccc(CNC(=O)OC(C)(C)C)cc2)cc1 | 4.0 | 11.6 | -23.2 | . | 2.5
O=[N+]([O-])c1ccc(NN=Cc2ccccc2O)nc1 | 1.6 | -30.1 | 13.9 | -44.3 | -80.8
COc1ccc(/C=N/Nc2nc(-c3ccc(C)cc3)c(NC(C)=O)s2)cc1OC | 5.0 | -2.6 | -10.4 | 8.7 | -6.5
COc1ccc(C(=O)SC2=NCCS2)cc1 | 1.6 | 34.0 | 53.6* | -4.5 | 2.2
CN(C)CC(=O)Nc1ccc2c(c1)[C@@H]1C[C@@H](CC(=O)NCc3ccccn3)O[C@@H](CO)[C@@H]1O2 | . | . | . | -4.8 | -6.8
O=C(CCCN1C(=O)/C(=C/c2ccc3c(c2)OCO3)SC1=S)Nc1cccc(C(=O)O)c1 | 28.3 | 30.7 | 55.9* | -3.9 | 29.0
O=c1cc(-c2ccccc2)nc(Sc2ccc([N+](=O)[O-])cc2[N+](=O)[O-])[nH]1 | 0.7 | 12.8 | 52.3* | 5.9 | -20.0
Cc1ccc(-c2cc(N)n3nc(-c4ccc(C)cc4)cc3n2)cc1 | 52.0* | 10.6 | 4.7 | . | .
O=C(Nc1nnc(-c2ccco2)s1)c1ccccc1 | 7.9 | -71.1 | 21.0 | 23.7 | .
COc1ccc(NC(=O)N2C[C@@H](O)COC[C@H]3O[C@@H](CC(=O)N4CCOCC4)CC[C@@H]32)cc1 | . | . | . | -1.6 | -1.9
CCOC(=O)c1csc(NC(=O)c2cc3ccccc3o2)n1 | -15.4 | -30.9 | 0.7 | -54.0 | 58.6*
CC(C)NC(=O)N(C)C[C@@H]1Oc2ccc(NC(=O)Cc3ccccc3)cc2CC(=O)N([C@@H](C)CO)C[C@@H]1C | . | . | . | -13.1 | -1.1
COC(=O)[C@]1(CCC(=O)OC(C)(C)C)N=C(c2ccc(OCCCO)cc2)O[C@@H]1c1ccccc1N=[N+]=[N-] | . | . | . | . | -10.2
Cc1nnc(NC(=O)c2cc3ccccc3o2)s1 | -0.4 | -18.3 | 12.1 | -35.9 | -97.4
O=C(/C=C/c1ccccc1)CCN1CCOCC1 | 3.6 | 11.9 | 18.9 | -22.9 | 15.1
O=[N+]([O-])c1ccc(-c2nc(Nc3cccc(O)c3)c3ccccc3n2)cc1 | -15.8 | 82.3* | 80.4* | -3.9 | 11.2
COc1ccc(CN(C)C[C@@H]2OCCCC[C@H](C)Oc3ccc(NC(=O)Nc4cccc5ccccc45)cc3C(=O)N([C@@H](C)CO)C[C@@H]2C)cc1 | . | . | . | 6.4 | 65.2*
SMILES | LMP1 NFkB inh | TROY signal inh | TWEAK Fn14 block | LGR2 antag | EWS-Fli inh
C[C@@H]1CN([C@H](C)CO)C(=O)c2cc(N(C)C)ccc2O[C@H]1CN(C)C(=O)NC1CCCCC1 | . | . | . | -4.7 | .
CCN1[C@H](C(=O)N(C)C)[C@@H](CO)[C@@H]2Cn3c(ccc(-c4ccc(F)cc4)c3=O)[C@@H]21 | . | . | . | -15.5 | -3.7
COc1ccc(CCC(=O)Nc2cc([N+](=O)[O-])ccc2OC)cc1 | -2.8 | -9.6 | 3.6 | 3.5 | .
C[C@@H]1CN([C@H](C)CO)C(=O)c2cc(NS(=O)(=O)c3cccs3)ccc2O[C@@H]1CN(C)Cc1ccc2c(c1)OCO2 | . | . | . | 0.0 | 11.8
O=C1/C(=C/c2ccccc2)CN(C(=O)CCN2CCOCC2)C/C1=C\c1ccccc1 | -35.4 | 22.1 | 100.4* | 102.5* | 64.9*
C=CCOC(=O)Nc1snnc1C | 7.2 | 5.3 | -4.1 | -17.5 | .
C[C@@H]1CN([C@H](C)CO)C(=O)Cc2cc(NC(=O)NC3CCCCC3)ccc2O[C@H]1CN(C)C(=O)NC1CCCCC1 | . | . | . | -2.6 | -7.7
COc1cccc(/C=N/Nc2ncnc(N)c2[N+](=O)[O-])c1OC | ? | 42.9 | 83.6* | . | .
C[C@@H]1CCCCO[C@H](CN(C)S(=O)(=O)c2cccs2)[C@H](C)CN([C@@H](C)CO)C(=O)c2cc(NC(=O)Nc3ccc(C(F)(F)F)cc3)ccc2O1 | . | . | . | 5.7 | -1.4
C[C@@H]1CN([C@@H](C)CO)C(=O)c2cc(NS(C)(=O)=O)ccc2O[C@@H](C)CCCCO[C@H]1CN(C)CC1CC1 | . | . | . | 8.6 | .
O=C(Nc1cccc(S(=O)(=O)N2CCOCC2)c1)c1ccc(Cl)nc1 | 3.8 | 17.9 | 11.4 | -2.9 | -72.9
COc1cc(C(=O)N/N=C/c2ccc(OC(=O)c3ccccc3Cl)cc2)ccc1O | -3.0 | 52.5* | -6.2 | -10.8 | .
COc1ccc(CNC(=O)C[C@H]2C=C[C@H](NC(=O)CN(C)C)[C@H](CO)O2)cc1 | . | . | . | 7.0 | 4.5
Cc1noc(C)c1S(=O)(=O)N(C)C[C@H]1Oc2c(NC(=O)c3cnccn3)cccc2C(=O)N([C@@H](C)CO)C[C@H]1C | . | . | . | -10.2 | 0.0
O=c1[nH]c(CN2CCN(c3ccc(O)cc3)CC2)nc2scc(-c3ccc(Cl)cc3)c12 | 14.7 | 22.4 | 8.7 | -15.3 | 59.8*
O=C(Cn1ncc(Cl)c(Cl)c1=O)c1ccc2c(c1)OCCO2 | 3.6 | 23.2 | 100.8* | ? | 6.9
CO[C@@H](C(=O)N(C)C[C@H]1OCc2ccccc2-c2ccccc2C(=O)N([C@H](C)CO)C[C@H]1C)c1ccccc1 | . | . | . | -6.4 | 2.3
FC(F)(F)c1ccc(N2CCN(c3cc(-c4ccccc4)nc4ncnn34)CC2)nc1 | 29.7 | 66.7* | 79.8* | . | .
O=C(c1cccc(Cl)c1)N1CCN(c2ncnc3c2cnn3-c2ccccc2)CC1 | 3.8 | 12.9 | 10.6 | 11.5 | 5.6
COc1ccc2cc3cc(C(=O)N4CCN(C5CCCCC5)CC4)oc3nc2c1 | -1.9 | -3.7 | 1.8 | . | .
O=[N+]([O-])c1nn(-c2ccc3c(c2)OCCO3)n(O)c1=Nc1ccc(Cl)cc1 | 57.6* | 87.9* | 100.5* | 34.3 | 16.1

Bioassay records deposited in PubChem by several laboratories.
